# Compound activity (PubChem)
# D2 PAM-1 = Beta-Arrestin HTS for Positive Allosteric Modulators of the Human D2 Dopamine Receptor: Potentiators; D(2) dopamine receptor (Homo sapiens), P14416; DiscoveRx D2 beta-arrestin cells, luminescence, 90 min; 100% = 57 uM dopamine signal; potentiation, % (no concentration beside the values); 360,000 compounds, 0.23% hits; AID 624464, 2012; in the data active = potentiation above about 50%; inconclusive = mostly about 30% to 49%
# Target sequence (P14416 whole entry, looked up): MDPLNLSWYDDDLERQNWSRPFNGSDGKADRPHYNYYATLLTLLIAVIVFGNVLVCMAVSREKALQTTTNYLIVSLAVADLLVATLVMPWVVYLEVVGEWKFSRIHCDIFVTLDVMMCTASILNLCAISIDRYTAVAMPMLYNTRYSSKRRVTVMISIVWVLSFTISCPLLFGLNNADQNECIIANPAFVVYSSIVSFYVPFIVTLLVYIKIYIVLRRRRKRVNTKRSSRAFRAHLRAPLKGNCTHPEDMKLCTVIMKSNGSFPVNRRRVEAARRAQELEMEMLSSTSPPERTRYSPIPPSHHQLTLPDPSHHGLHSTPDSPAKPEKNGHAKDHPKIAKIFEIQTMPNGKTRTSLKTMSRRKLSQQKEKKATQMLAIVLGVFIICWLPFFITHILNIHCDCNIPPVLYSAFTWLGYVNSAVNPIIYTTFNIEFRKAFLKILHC
#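 PathHunter D2 cells, attached overnight at 37 deg C, received compound in DMSO plus dopamine at EC20 (50 nM final) for 90 min at 37 deg C. Beta-arrestin recruitment was read as luminescence after 1 h with detection reagent at ambient temperature.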
# D2 ag-1 = HTS Assay for Allosteric Agonists of the Human D2 Dopamine Receptor: Primary Screen for Agonists | HEK293 T-REx D2 cells, calcium flux agonist mode | D(2) dopamine receptor (Homo sapiens), P14416 | 340,000 compounds, 0.53% hits | activation, % at 2 µM;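 active = activation over 3 SD above normal in the single-dose calcium agonist read, cut at about 30% in these data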; note: 0% is about no effect
#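 Tetracycline-induced HEK293 T-REx cells with force-coupled D2 receptor, plated overnight at 30 C, loaded with no-wash calcium dye. After a 10 s baseline, compound was pin-added and calcium flux read kinetically for 180 s; calcium rises flagged agonists.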
# D2 PAM-2 = HTS Assay for Positive Allosteric Modulators of the Human D2 Dopamine Receptor: Primary Screen for Potentiators; AID 485347, 2010; 340,000 compounds, 0.34% hits; potentiation, % at 10 µM; D(2) dopamine receptor (Homo sapiens), P14416; HEK293 T-REx D2, calcium flux, EC20 dopamine potentiation;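 active = potentiation over 3 SD above the plate norm, cut at about 30% in these data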; note: 0% is about no effect
#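 Tetracycline-induced HEK293 T-REx cells force-coupled to calcium signalling expressed D2; compounds were pin-added after a 10 s baseline, read kinetically 180 s, then an EC20 dopamine challenge followed with a further 180 s calcium read.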
# D2 ag-2 = Beta-Arrestin HTS for Positive Allosteric Modulators of the Human D2 Dopamine Receptor: Agonists; 360,000 compounds, 0.084% hits; activation, % (no concentration beside the values); D(2) dopamine receptor (Homo sapiens), P14416; DiscoveRx PathHunter D2 beta-arrestin, luminescence, 90 min; 100% = 57 uM dopamine signal; in the data active = activation above about 40%; inconclusive = between about 15% and that limit
#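 Agonist mode: compounds alone added to overnight-plated D2 PathHunter cells for 90 min at 37 C, with 57 uM final dopamine (EC100) defining full response. Beta-arrestin recruitment detected by chemiluminescent reagent, read after 1 h at ambient temperature.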
# D2 antagonist = HTS Assay for Allosteric Antagonists of the Human D2 Dopamine Receptor: Primary Screen for Antagonists; inhibition, % at 10 µM; AID 485344, 2010; D(2) dopamine receptor (Homo sapiens), P14416; 340,000 compounds, 2% hits; HEK293 TREx D2 cells, calcium flux, dopamine EC80; in the data active = inhibition above about 30%; inactive = below that, where a call was filed; note: 0% is about no effect
#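 Cells plated overnight at 30 C with tetracycline; no-wash calcium dye, 30–90 min RT; 10 s baseline; compound pinned; 180 s read; EC80 dopamine added; another 180 s read.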
# Numbers without * were called inactive; ? = inconclusive; · = no result shown. Shown are actives, neighbours in structure and some others; about 2.4% of the full set was active somewhere.
SMILES,D2 PAM-1,D2 ag-1,D2 PAM-2,D2 ag-2,D2 antagonist
CC1=C(C(=O)N(C(C)C)C(C)C)CC(CC(=O)NCC2CCCCC2)C(=O)N1Cc1ccc(F)cc1 (configuration not stated),2,·,·,1,·
O=C(NC(=S)NC1CCN(Cc2ccccc2)CC1)c1ccc(F)cc1,-20,3,18,-6,7
CCN(c1ccc(OC)cc1)S(=O)(=O)c1nnc(NC(=O)COc2ccccc2)s1,-6,0,37*,5,-9
COc1ccc(OC)c(NC(=O)N[C@@H](Cc2ccccc2)C(=O)O)c1,-7,0,0,0,-15
O=C1c2cccnc2-c2ncccc21,-1,·,·,-3,·
COc1ccc(Cc2nc(-c3ccncc3)no2)cc1,51*,-1,5,-1,-20
CCCCS(=O)CC(CS(=O)CCCC)OC(=O)c1ccccc1 (configuration not stated),-9,0,-6,-3,0
c1ccc(Oc2cccc(OCCn3cncn3)c2)cc1,4,0,30,-1,-6
N/C(=N\OC(=O)c1cccc(F)c1)c1cccc([N+](=O)[O-])c1,85*,·,·,?,·
O=C(Cn1c(=O)n(-c2ccccc2)c(=O)c2c3c(sc21)CCCC3)Nc1ccc(F)cc1,·,0,-3,·,·
Cc1nc(Cl)sc1C(=O)Nc1ccccc1Cl,53*,-1,6,2,-8
O=C(CCCCl)N1CCc2[nH]c3ccccc3c2C1,-26,19,-17,10,32*
CC(C)c1ccc(CNC(=O)C(=O)NCC2CCCO2)cc1 (configuration not stated),0,0,3,-3,-4
Cc1c(CN2CCCC(C(=O)Nc3cccc(-n4cccn4)c3)C2)cnn1C (configuration not stated),-19,-3,-17,-3,47*
Cc1ccc(SCC(=O)OCC(=O)NC2CCCCCC2)cc1,-5,0,14,6,-14
CCOC(=O)c1c(NC(=O)CC)sc2c1CCN(Cc1ccccc1)C2,-17,8,5,-6,-13
COc1ccccc1N1CCN(C2CCCN(C(=O)c3oc(C)cc3C)C2)CC1 (configuration not stated),-42,-1,-25,-5,46*
COc1ccc(Cl)cc1NC(=O)C(OC)c1ccccc1 (configuration not stated),-23,0,10,-3,30*
CN(C)Cc1nc2c(c(=O)[nH]1)C1(CCCCC1)Cc1ccccc1-2,-16,1,-5,-3,37*
CC(=O)OC[C@H]1O[C@H](CCO/N=C(\C)CCN2CCCc3nc(C)c(C)cc32)C=C[C@@H]1OC(C)=O,·,65*,-24,·,78*
O=C(CSc1nnc(-c2ccccc2)n1-c1ccc(Cl)cc1)N/N=C/c1ccccc1C(=O)O,7,-1,-6,2,6
CCCCNS(=O)(=O)c1ccc(NC(=O)Cc2ccc(OC)cc2)cc1,-5,0,-7,2,-4
COc1ccnc(Oc2ccc(F)cc2)c1C(=O)N/C=N/OCc1ccc(Cl)cc1Cl,18,1,12,-4,-5
COc1ccc(N2CCN(C(=O)c3ccc(NS(=O)(=O)c4cccc(F)c4)cc3)CC2)cc1,3,0,34*,0,3
Cc1ccc(C)c(N2CCN(CCCc3ccccc3)CC2)c1,-5,2,-25,-6,51*
SMILES,D2 PAM-1,D2 ag-1,D2 PAM-2,D2 ag-2,D2 antagonist
CCNC(=O)c1ccccc1SCC(=O)Nc1ccc(F)cc1,-7,0,35*,-3,23
CCOc1ccc(C(=O)Nc2c3c(nn2C(C)(C)C)CSC3)cc1OCC,-7,0,-7,-4,30*
COc1ccccc1-c1c(C)[nH]n2c(=O)c(Cc3ccccc3)c(C)nc12,-17,0,-22,0,54*
CC12CCC(C(=O)N(CSC(=S)N/N=C\c3ccccc3Cl)C1=O)C2(C)C (configuration not stated),-13,0,8,3,-5
O=c1oc2ccccc2c(NCCc2ccccc2)c1[N+](=O)[O-],-14,-1,0,-1,3
O=C(NNc1nc2ccc(F)cc2s1)c1cccc(F)c1,-20,5,-14,6,41*
Cc1cc2nc3c(=O)n(C4CCCCC4)c(=O)[nH]c3nc2cc1N,9,61*,-4,5,-28
COc1cc(NC(=O)c2ccc3c(c2)OCO3)ccc1NC(=O)C(C)C,-6,-1,-2,-5,64*
COc1ccc(N(C(=O)c2ccccc2OC(C)=O)C(C)C2CC2)cc1 (configuration not stated),-4,-1,-25,-2,30*
CCC(=O)N1CCc2cc(S(=O)(=O)NCCC(=O)N3CCN(c4ccccn4)CC3)ccc21,3,-1,39*,1,15
O=C(CNS(=O)(=O)c1ccccc1)OCC(=O)c1ccc([N+](=O)[O-])cc1,11,0,3,13,-6
NC(=O)c1cccc(S(=O)(=O)N2CCCCC2)c1,-15,0,-2,-4,10
COc1ccc(C(CNC(=O)c2cc3ccccc3o2)N2CCCC2)cc1 (configuration not stated),-5,1,-29,-1,79*
CCOC(=O)c1c(C)n(C)c2ccc(OC)c(NC(=O)CN3CCSCC3)c12,-8,0,1,-4,-12
CC1(C(=O)NCc2ccc(F)cc2)Oc2ccccc2NC1=O (configuration not stated),5,0,-15,0,76*
Cc1ccc(NC(=O)N2CCCC2C(=O)NCC2CCCCC2)cc1 (configuration not stated),-6,0,-5,-1,35*
CCOc1ccc(NC(=O)NCCN2CCN(c3cccc(C)c3C)CC2)cc1,-23,17,-34,-5,5
CCCCOc1ccc(S(=O)(=O)Nc2ccc(-c3ccc(N4CCCCCC4)nn3)cc2)cc1,·,-1,-2,·,·
CN1CCC(=O)N(CCSc2ccc(Br)cc2)CC1,-13,-1,3,-3,53*
CCOC(=O)Cc1ccc2sc(-c3ccccc3)nc2c1,-6,-1,5,2,32*
